An excerpt weighted towards active compounds, which were near 2.4% of everything screened.
PLCb3 inh: blocks human PLC-beta3 enzyme activity. Purified PLC-beta3, fluorogenic substrate, fluorescence. inhibition, % at 12.2 µM. 370,000 tested, 0.18% active. AID 720704;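 note: 0% = median of compound wells on plate and 100% = full blocker control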
Target sequence (Q01970 whole entry, looked up): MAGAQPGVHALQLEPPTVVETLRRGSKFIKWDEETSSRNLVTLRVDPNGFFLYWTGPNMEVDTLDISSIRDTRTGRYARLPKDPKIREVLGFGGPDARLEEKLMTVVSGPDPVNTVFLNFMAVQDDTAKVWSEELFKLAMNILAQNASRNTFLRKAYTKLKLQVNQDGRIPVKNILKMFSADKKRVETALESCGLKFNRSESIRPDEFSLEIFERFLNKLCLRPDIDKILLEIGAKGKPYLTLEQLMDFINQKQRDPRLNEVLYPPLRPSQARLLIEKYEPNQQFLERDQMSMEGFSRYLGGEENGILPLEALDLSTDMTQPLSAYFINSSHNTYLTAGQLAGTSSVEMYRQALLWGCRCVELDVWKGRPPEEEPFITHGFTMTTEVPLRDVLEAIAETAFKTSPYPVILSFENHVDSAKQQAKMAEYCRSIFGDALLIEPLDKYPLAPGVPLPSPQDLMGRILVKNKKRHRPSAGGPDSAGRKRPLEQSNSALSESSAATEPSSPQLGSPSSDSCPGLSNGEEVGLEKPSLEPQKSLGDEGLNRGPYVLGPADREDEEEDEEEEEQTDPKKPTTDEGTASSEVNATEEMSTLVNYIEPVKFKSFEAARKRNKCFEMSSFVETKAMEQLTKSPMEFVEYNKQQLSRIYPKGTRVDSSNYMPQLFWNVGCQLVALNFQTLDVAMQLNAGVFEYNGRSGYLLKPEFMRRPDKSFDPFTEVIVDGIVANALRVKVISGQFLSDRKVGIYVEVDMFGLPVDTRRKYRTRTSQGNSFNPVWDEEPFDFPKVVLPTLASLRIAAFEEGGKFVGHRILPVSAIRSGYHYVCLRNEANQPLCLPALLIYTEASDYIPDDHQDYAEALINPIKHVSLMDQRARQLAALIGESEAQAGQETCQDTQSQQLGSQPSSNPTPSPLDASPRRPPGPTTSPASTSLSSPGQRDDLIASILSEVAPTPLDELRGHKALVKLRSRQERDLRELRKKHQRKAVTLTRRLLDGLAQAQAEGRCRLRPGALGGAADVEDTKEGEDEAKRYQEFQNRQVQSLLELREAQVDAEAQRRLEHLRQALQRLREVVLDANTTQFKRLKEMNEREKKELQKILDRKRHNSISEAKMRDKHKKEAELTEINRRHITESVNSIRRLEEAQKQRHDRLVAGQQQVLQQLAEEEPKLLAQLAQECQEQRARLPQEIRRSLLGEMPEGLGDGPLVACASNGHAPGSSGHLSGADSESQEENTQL
PLCg1 inh: PLC-gamma1 (human) inhibition, primary screen; P19174; purified PLC-gamma1, fluorogenic substrate, fluorescence; inhibition, % at 12.2 µM; 370,000 tested, 0.84% active; AID 720700; in the data active = inhibition above about 9.5%
MBD2 inh: MBD2-methylated oligo binding inhibition; TR-FRET, MBD2 binding to methylated oligonucleotide; 370,000 tested, 0.31% active; Q9UBB5; inhibition, % at 4.4 µM; in the data active = inhibition above about 13%
LEDGF integ inh: blocks HIV-1 LEDGF/p75-dependent DNA integration | inhibition, % at 3.7 µM | TR-FRET IN-LEDGF/p75 DNA integration, Eu/Cy5 | 370,000 tested, 0.64% active;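 active = inhibition above the screen-wide mean plus 3 SD, cut at about 13% in these data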;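 note: signal is the Cy5 over europium emission ratio at 671 and 618 nm; 0% = plate median of compound wells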
UHRF1 binding: blocks human UHRF1 binding to methylated DNA. Q96T88. UHRF1 binding to methylated oligo, TR-FRET. inhibition, % at 4.4 µM. 370,000 tested, 0.75% active. AID 687016; in the data active = inhibition above about 21%;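 note: UHRF1 SRA domain binding a hemimethylated CpG hairpin DNA probe; 0% = median of test compound wells and 100% = reference inhibitor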
PLCg1 ctr: counter-screen for PLC-beta3 inhibitors: inhibitors of human PLC-gamma1 | shares compounds with PLCg1 inh | purified PLC-gamma1, fluorogenic substrate, fluorescence | inhibition, % at 12.3 µM | 3,300 tested, 3.1% active | AID 743258; in the data active = inhibition above about 9.5%
PLCb3 confirm: confirmation of human PLC-beta3 inhibitors | AID 743261 | inhibition, % at 12.3 µM | 3,300 tested, 1% active | purified PLC-beta3, fluorogenic substrate fluorescence | shares compounds with PLCg1 inh
Starred values were filed as active, the others as inactive; x = not tested or not shown. Cut-off read from the data, not from the text of the source, unless noted: active = inhibition above about 11%; inactive = the rest.

SMILES	PLCb3 inh	PLCg1 inh	MBD2 inh	LEDGF integ inh	UHRF1 binding	PLCg1 ctr	PLCb3 confirm
CC(C)N(Cc1nc(-c2ccccc2)no1)C(=O)CN(C)S(=O)(=O)c1ccccc1	5.7	9.6*	10.2	-1.2	5.1	8.1	0.5
C[C@H]1CCCCO[C@@H](CN(C)S(=O)(=O)c2ccc(Cl)cc2)[C@@H](C)CN([C@@H](C)CO)C(=O)c2cc(NS(=O)(=O)c3ccccc3)ccc2O1	1.2	2.5	-4.8	-4.7	-0.2	x	x
CCOC(=O)[C@]12CCCCC/C=C\1N(CCc1ccc(Cl)cc1)C(=O)[C@H]2CC(=O)NCc1cccc(C(F)(F)F)c1	4.7	3.2	-4.5	-2.8	-3.5	x	x
COc1ccccc1CCn1cnc(-c2ccccc2F)c1CC(C)C	5.3	11.2*	8.4	-0.9	-0.8	-7.3	-4.7
C[C@H](NC(=O)C(c1ccccc1)c1ccccc1)c1ccccc1	-1.3	5.6	-1.7	1.4	-1.9	x	x
CC12CCC(C(=O)Nc3ccccc3N3CCOCC3)(CC1=O)C2(C)C (stereo not drawn)	8.0	9.5*	0.6	1.1	4.7	-3.7	-0.9
O=C(Nc1ccccc1C(=O)N1CCCC1)c1ccccc1	-1.5	0.5	-5.8	1.1	0.4	x	x
CCO[C@H]1OC(C(=O)N2CCN(C)CC2)=C[C@@H](c2ccc3c(c2)OCO3)[C@@H]1CCCO	19.7*	7.0	1.6	3.2	2.5	-4.4	1.0
CCOC(=O)N1CCN(Cc2nc3cc(NC(=O)C(C)C)ccc3n2C)CC1	-2.1	11.7*	-1.1	5.6	4.7	-8.5	-8.4
CCc1ccc(NC(=O)C(=O)NCCN2CCN(S(C)(=O)=O)CC2)cc1	-0.6	11.6*	0.8	-2.9	7.8	-3.9	-0.8
O=C(O)c1ccc(C=Nn2c(-c3ccc(F)cc3)n[nH]c2=S)cc1	-3.6	2.1	-2.9	0.9	0.3	x	x
Nn1c(SCc2cn3cc(Cl)ccc3n2)nnc1-c1ccncc1	-8.4	11.1*	1.1	8.8	0.6	-6.4	-3.2
O=S1(=O)c2ccc(Br)cc2OC[C@@H](Cc2ccccc2)N1Cc1cn(CCC2OCCO2)nn1	-1.8	-0.5	-6.4	2.6	-1.8	x	x
COc1ccc(S(=O)(=O)N2CCCCC2)cc1C(=O)N1CCCC1	-0.1	11.9*	2.5	-0.5	0.4	-5.6	-1.5
CC(C)C1Nc2ccc(S(N)(=O)=O)cc2C2C=CCC21 (stereo not drawn)	-56.0	-44.9	-1.6	0.0	-5.9	x	x
CCOC(=O)C1(CC2CCCCO2)CCN(S(=O)(=O)c2c(C)nn(C)c2C)CC1 (stereo not drawn)	13.1*	12.9*	2.2	7.4	6.4	-6.5	-3.2
O=C(CN1C(=O)CSc2ccc(C(F)(F)F)cc21)Nc1ccccc1	2.4	14.0*	2.9	4.7	0.3	1.9	3.1
O=C(NCCc1ccccc1)OCc1cn(Cc2cccc(Cl)c2)nn1	-0.2	-3.0	-1.4	3.7	1.0	x	x
COC(=O)CCCCCCCCC(O)CN1CCCCC1 (stereo not drawn)	12.4*	3.2	-3.0	4.6	1.8	-6.7	-3.7
O=[N+]([O-])c1nccn1CC(O)CO (stereo not drawn)	8.0	10.3*	10.1	-1.9	3.6	-1.9	1.5
NC(Cc1ccc(C(F)(F)F)cc1)c1csc(Nc2cc(Oc3ccccc3)ncn2)n1 (stereo not drawn)	-12.4	9.7*	9.6	8.8	3.6	-4.4	-1.6
CC1(C(=O)Nc2ccc3c(c2)OCO3)CCN1C(=O)C1CCCCC1 (stereo not drawn)	1.2	3.7	1.4	9.4	3.7	x	x
C=CCN1C(=O)[C@H](CC(=O)N2CCN(C(=O)c3ccco3)CC2)[C@@]2(C(=O)OCC)CCCC=C12	0.7	2.3	-1.5	2.5	-1.2	x	x
COc1cccc(NC(=O)n2ncc3c(C)cccc32)c1	2.4	10.4*	-0.1	7.3	-1.6	-7.6	-16.3
COc1ccc(-c2nnc(SCC(=O)Nc3ccc(S(=O)(=O)Nc4cc(C)nc(C)n4)cc3)n2-c2ccc(OC)cc2)cc1	2.2	4.1	-6.9	2.0	-0.1	x	x
SMILES	PLCb3 inh	PLCg1 inh	MBD2 inh	LEDGF integ inh	UHRF1 binding	PLCg1 ctr	PLCb3 confirm
COc1cc(C=Nn2c(-c3ccc(F)cc3)n[nH]c2=S)ccc1OCc1ccccc1	-3.5	-0.8	-0.5	-1.4	-0.6	x	x
O=C(C[n+]1cccc(CNC(=O)c2ccc(OC(F)F)cc2)c1)Nc1cccc(C(F)(F)F)c1	11.8*	-0.4	1.0	-0.4	-1.5	-3.2	4.2
O=C([C@@H]1C[C@H]1c1ccccc1)N1CC[C@H]2[C@H](CCCN2Cc2ccc(F)cc2)C1	-1.7	2.8	3.1	-2.4	-0.8	x	x
Cc1ccc(C(=O)Nc2ccccc2C(=O)N2CCCCCC2)cc1	8.2	10.1*	-6.2	5.8	0.0	-8.5	-5.7
CCOC(=O)C1(Cc2ccccc2)CCN(Cc2ccc(C(F)(F)F)cc2)CC1	0.4	0.8	2.3	-0.7	0.8	x	x
O=C(c1ccc([N+](=O)[O-])cc1)N(Cc1ccccc1)Cc1ccccc1	10.1	10.3*	-2.8	6.2	1.4	0.2	6.4
C/C=C/C(=O)Nc1cccc(C2=NOC3(C2)C[C@@H](C(N)=O)N(C(=O)c2cc([N+](=O)[O-])cc([N+](=O)[O-])c2C)C3)c1 (stereo partly drawn)	4.4	10.8*	1.4	2.9	4.0	-6.7	-2.6
NS(=O)(=O)c1cccc(NC(=O)COC(=O)C2CCN(S(=O)(=O)c3cccs3)CC2)c1	-8.5	9.7*	3.8	-4.7	4.5	-0.1	-4.2
CNc1ncc(C(=O)C(C)(C)C)s1	6.6	11.4*	7.3	4.5	4.8	1.6	5.5
CCC(C)NC(=O)CNc1nnnn1-c1ccccc1 (stereo not drawn)	1.0	-1.0	-2.1	2.2	-2.1	x	x
c1coc(CN2CN=C(Nc3nc4ccccc4s3)NC2)c1	2.7	9.7*	-1.3	0.8	4.0	1.1	2.7
CSCCNC(=O)Nc1c(-c2c(Cl)cccc2Cl)noc1C	6.4	12.1*	-4.8	2.1	-0.2	-0.7	-1.8
Cc1nc(N2CCOCC2)[nH]c(=O)c1[N+](=O)[O-]	-2.4	12.9*	2.7	5.6	5.7	0.5	1.8
O=C(CC1CCCC1)Nc1cc(S(=O)(=O)N2CCOCC2)ccc1O	-0.3	-1.0	-2.0	2.7	1.3	x	x
Cc1nc2c(C)c(C)c(C)c(C)c2nc1C	-5.8	6.6	-2.5	4.7	2.2	x	x
Cc1nc(Cl)c(C(=O)NCCC(C)C)c(C)c1[N+](=O)[O-]	3.2	0.8	-6.8	0.7	-4.0	x	x
CCOc1ccc(NC(=O)CN(C)C(=O)CCCOc2ccc(Cl)c(C)c2)cc1OCC	4.2	9.6*	-6.4	3.5	3.9	-6.2	-4.5
CC12CCC(=O)N1C(C(=O)Nc1cccc(S(=O)(=O)N3CCCCCC3)c1)CS2 (stereo not drawn)	3.6	10.3*	-6.8	7.3	3.0	-4.3	3.3
COc1ccc(N2C(=O)C(Cl)=C(Nc3ccccc3OC)C2=O)cc1	13.3*	9.5*	-4.5	-0.8	3.6	-1.9	-1.6
COC(=O)c1ccc(C)c(NC(=O)Cn2cnc3ccccc3c2=O)c1	11.1*	9.2	1.1	-2.8	-1.5	-9.4	-6.8
O=C(Nc1ccccc1)c1cc([N+](=O)[O-])ccc1NC1CCCCC1	9.1	9.8*	-0.3	3.0	3.8	-0.6	-3.4
O=C(OCc1cn(Cc2ccc(Cl)cc2)nn1)N1CCOCC1	2.1	1.9	1.0	-0.2	-1.5	x	x

Screening results from PubChem.
